Holding throughout (test): DAPPL (digital affinity profiling via proximity ligation, sequencing); 10 mM Tris-HCl pH 7.5, 50 mM NaCl, 1 mM DTT, 4% glycerol, room temperature, 30 min; GST-TFs on glutathione beads, 16-mer random dsDNA library, 0.1% formaldehyde crosslink after washing; high values mean tight binding
For one test, the target named is T1, FEV (Homo sapiens, UniProt Q99581 1-238).
T1 sequence: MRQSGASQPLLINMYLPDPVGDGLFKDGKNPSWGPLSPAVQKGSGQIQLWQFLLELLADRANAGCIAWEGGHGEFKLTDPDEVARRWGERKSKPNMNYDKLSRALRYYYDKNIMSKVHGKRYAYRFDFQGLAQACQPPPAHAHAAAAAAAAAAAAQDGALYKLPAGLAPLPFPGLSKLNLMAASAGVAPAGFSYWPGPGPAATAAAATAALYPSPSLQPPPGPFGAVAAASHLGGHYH
Particulars: protein: recombinant; tags: N-terminal GST; dsDNA, one strand shown. A digest of the protocol:
(§1)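 In yeast, human transcription factors were expressed with a GST fusion, then pulled down on glutathione beads and given DNA barcodes. Pooled with a tag-only sample, they were exposed to 200 nmole of a 16-mer random double-stranded DNA library (Tris/NaCl/DTT/glycerol buffer, room temperature, 30 min), washed, crosslinked with 0.1% formaldehyde, proximity-ligated using BsaI/T4 ligase for 1 h at 37 °C, PCR-amplified and read on an Illumina NextSeq500. Each hexamer's frequency of reads for a factor, divided by the matching frequency for the tag-only sample, gives the binding signal.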

Another test concerns the target ETV5 (Homo sapiens, UniProt P41161 1-510). The conditions noted are these: protein: recombinant; tags: N-terminal GST; dsDNA, one strand shown. Put shortly: as §1
The next test has as its target HSF1 (Homo sapiens, UniProt Q00613 1-529). The conditions noted are these: protein: recombinant; tags: N-terminal GST; chain copies: 3; dsDNA, one strand shown. A digest of the protocol: as §1
The next test deals with T2, SPIC (Homo sapiens, UniProt Q8N5J4 1-248).
T2 sequence: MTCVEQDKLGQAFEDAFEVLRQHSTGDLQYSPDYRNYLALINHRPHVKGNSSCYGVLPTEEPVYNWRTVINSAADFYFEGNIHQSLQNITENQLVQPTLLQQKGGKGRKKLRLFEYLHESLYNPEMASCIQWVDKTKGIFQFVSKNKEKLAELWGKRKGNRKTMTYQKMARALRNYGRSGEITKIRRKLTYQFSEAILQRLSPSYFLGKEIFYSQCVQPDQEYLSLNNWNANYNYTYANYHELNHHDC
Particulars: protein: recombinant; tags: N-terminal GST; dsDNA, one strand shown. Put shortly: as §1

The target of another test is ELF4 (Homo sapiens, UniProt Q99607 1-663). Particulars: protein: recombinant; tags: N-terminal GST; dsDNA, one strand shown. A digest of the protocol: as §1
Sequence of ELF4 (Q99607 whole entry): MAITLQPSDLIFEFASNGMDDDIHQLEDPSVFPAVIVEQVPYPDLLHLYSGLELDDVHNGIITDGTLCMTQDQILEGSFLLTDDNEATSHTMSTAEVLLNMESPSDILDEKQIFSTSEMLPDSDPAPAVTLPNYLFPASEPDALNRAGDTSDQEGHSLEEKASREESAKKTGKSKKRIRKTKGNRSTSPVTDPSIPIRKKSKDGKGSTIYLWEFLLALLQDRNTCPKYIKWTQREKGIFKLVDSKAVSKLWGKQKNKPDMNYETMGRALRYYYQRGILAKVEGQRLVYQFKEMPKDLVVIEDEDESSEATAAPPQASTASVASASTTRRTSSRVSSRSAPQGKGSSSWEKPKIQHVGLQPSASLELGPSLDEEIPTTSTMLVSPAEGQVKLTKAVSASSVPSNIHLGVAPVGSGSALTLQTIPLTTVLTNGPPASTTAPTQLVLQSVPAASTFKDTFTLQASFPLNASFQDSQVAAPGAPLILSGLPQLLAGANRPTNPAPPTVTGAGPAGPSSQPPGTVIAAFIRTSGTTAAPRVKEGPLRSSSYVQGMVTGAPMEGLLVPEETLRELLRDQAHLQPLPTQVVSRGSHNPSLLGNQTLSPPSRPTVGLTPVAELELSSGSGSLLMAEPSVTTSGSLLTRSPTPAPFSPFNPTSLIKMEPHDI
In a further test the target is T3, ELK4 (Homo sapiens, UniProt P28324-2 1-405).
T3 sequence: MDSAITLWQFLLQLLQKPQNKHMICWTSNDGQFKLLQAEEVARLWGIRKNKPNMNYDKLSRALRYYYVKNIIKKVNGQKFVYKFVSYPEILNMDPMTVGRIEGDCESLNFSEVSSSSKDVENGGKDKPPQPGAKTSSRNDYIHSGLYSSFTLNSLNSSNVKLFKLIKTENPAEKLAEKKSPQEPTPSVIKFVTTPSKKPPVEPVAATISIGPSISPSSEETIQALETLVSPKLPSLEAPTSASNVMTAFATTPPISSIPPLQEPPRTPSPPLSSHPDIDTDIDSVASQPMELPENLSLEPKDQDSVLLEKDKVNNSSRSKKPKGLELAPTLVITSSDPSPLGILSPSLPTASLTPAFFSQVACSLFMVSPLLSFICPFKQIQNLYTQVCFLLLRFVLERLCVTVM
The conditions noted are these: protein: recombinant; tags: N-terminal GST; dsDNA, one strand shown. Put shortly:
as §1

The target in another test is T4, ETV2 (Homo sapiens, UniProt O00321 1-342).
T4 sequence: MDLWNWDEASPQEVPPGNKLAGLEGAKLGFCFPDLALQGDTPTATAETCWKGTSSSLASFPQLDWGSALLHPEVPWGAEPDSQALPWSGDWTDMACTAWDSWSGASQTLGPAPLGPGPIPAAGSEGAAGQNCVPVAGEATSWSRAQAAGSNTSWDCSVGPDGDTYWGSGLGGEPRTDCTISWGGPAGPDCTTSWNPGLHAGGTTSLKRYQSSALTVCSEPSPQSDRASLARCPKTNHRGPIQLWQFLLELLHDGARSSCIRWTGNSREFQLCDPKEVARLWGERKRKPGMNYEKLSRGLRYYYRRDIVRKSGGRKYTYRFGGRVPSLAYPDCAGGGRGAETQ
Particulars: protein: recombinant; tags: N-terminal GST; dsDNA, one strand shown. Put shortly:
as §1

The target of the next test is T5, ELF3 (Homo sapiens, UniProt P78545 1-371).
T5 sequence: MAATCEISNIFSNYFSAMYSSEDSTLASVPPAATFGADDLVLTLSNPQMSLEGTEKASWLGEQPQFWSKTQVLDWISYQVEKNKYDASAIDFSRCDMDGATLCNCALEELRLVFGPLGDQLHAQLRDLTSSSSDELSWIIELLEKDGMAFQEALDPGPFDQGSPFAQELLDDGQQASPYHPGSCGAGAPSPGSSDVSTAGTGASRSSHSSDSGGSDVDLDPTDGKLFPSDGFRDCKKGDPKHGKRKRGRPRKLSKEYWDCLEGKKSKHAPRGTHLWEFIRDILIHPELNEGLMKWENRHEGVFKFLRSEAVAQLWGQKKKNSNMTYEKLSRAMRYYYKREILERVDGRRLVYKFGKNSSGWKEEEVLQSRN
The conditions noted are these: protein: recombinant; tags: N-terminal GST; dsDNA, one strand shown. Put shortly: as §1

For a further test, the target named is CRX (Homo sapiens, UniProt O43186 1-299). The conditions noted are these: protein: recombinant; tags: N-terminal GST; dsDNA, one strand shown. A digest of the protocol: as §1
Sequence of CRX (O43186 whole entry): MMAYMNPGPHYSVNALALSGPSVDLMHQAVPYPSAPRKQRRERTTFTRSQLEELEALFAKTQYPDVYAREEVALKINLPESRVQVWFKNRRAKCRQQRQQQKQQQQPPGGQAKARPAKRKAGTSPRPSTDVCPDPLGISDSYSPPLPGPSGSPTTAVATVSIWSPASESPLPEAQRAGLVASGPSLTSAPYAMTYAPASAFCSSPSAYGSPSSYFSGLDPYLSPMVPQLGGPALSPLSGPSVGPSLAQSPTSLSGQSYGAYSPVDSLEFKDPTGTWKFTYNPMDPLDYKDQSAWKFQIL
Another test deals with ETV1 (Homo sapiens, UniProt P50549 1-477). The conditions noted are these: protein: recombinant; tags: N-terminal GST; dsDNA, one strand shown. A digest of the protocol: as §1
Sequence of ETV1 (P50549 whole entry): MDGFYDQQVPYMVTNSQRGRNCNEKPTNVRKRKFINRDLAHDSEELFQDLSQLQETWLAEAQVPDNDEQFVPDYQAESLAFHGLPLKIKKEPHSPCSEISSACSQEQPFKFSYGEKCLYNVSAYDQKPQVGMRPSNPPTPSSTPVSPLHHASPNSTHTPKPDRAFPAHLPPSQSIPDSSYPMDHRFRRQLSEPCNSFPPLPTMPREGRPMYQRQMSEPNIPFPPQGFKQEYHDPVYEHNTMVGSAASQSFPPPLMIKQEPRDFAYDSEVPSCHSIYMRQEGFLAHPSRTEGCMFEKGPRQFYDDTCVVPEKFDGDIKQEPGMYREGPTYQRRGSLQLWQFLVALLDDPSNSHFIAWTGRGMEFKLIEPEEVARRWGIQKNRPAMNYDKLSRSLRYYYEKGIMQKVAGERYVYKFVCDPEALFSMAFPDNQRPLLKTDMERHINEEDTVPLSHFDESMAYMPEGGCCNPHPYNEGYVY
The target of another test is T6, ERF (Homo sapiens, UniProt P50548 1-548).
T6 sequence: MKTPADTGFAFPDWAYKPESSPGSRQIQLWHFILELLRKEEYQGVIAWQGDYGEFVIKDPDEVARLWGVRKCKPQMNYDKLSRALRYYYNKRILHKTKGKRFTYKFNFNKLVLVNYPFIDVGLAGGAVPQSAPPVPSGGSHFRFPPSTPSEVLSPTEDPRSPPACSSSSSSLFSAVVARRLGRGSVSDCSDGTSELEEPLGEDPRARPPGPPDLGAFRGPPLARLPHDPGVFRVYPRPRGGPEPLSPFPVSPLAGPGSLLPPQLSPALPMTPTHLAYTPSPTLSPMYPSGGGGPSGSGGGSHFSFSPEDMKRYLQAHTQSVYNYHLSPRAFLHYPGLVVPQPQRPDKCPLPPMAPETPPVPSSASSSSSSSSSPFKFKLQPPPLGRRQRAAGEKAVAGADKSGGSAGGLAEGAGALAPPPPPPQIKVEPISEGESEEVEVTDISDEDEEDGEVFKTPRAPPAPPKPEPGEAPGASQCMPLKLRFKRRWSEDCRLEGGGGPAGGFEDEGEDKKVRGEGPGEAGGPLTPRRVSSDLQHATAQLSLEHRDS
Particulars: protein: recombinant; tags: N-terminal GST; dsDNA, one strand shown. Put shortly: as §1

The next test addresses T7, ETV3L (Homo sapiens, UniProt Q6ZN32 1-361).
T7 sequence: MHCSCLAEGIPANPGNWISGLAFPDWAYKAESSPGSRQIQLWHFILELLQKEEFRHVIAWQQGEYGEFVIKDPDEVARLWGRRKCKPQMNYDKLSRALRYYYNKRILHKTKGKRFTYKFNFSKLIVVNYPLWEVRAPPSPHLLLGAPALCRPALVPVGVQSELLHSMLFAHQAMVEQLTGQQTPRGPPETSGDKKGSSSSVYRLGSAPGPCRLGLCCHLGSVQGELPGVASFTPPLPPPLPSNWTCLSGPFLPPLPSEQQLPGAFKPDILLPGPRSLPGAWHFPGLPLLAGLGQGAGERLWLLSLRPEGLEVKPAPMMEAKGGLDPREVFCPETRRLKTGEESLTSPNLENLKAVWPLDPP
Particulars: protein: recombinant; tags: N-terminal GST; dsDNA, one strand shown. A digest of the protocol: as §1

The target in another test is T8, ETS2 (Homo sapiens, UniProt P15036 1-469).
T8 sequence: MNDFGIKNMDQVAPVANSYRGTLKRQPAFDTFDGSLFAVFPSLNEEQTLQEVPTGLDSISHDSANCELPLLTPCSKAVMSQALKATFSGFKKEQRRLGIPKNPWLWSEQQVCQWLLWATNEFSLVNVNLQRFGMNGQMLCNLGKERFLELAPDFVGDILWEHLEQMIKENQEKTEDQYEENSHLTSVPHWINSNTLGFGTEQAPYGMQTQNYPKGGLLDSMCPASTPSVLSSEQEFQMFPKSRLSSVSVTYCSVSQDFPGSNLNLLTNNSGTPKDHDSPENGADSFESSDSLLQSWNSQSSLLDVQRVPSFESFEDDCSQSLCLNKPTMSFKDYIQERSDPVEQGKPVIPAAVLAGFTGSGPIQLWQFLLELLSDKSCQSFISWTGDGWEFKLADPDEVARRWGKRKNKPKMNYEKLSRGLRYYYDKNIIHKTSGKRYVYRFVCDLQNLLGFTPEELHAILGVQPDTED
Particulars: protein: recombinant; tags: N-terminal GST; dsDNA, one strand shown. A digest of the protocol:
as §1

Another test deals with T9, SPDEF (Homo sapiens, UniProt O95238 1-335).
T9 sequence: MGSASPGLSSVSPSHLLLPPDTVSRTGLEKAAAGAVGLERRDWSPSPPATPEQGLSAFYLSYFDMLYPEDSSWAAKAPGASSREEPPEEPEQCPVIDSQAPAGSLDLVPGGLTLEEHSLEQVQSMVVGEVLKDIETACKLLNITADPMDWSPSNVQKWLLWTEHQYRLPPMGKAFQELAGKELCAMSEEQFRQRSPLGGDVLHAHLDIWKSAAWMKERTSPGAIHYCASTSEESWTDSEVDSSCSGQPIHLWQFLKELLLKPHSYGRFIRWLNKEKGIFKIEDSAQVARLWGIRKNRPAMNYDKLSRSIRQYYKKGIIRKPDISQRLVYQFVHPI
Particulars: protein: recombinant; tags: N-terminal GST; dsDNA, one strand shown. A digest of the protocol: as §1

The target of a further test is T10, ETV7 (Homo sapiens, UniProt Q9Y603 1-341).
T10 sequence: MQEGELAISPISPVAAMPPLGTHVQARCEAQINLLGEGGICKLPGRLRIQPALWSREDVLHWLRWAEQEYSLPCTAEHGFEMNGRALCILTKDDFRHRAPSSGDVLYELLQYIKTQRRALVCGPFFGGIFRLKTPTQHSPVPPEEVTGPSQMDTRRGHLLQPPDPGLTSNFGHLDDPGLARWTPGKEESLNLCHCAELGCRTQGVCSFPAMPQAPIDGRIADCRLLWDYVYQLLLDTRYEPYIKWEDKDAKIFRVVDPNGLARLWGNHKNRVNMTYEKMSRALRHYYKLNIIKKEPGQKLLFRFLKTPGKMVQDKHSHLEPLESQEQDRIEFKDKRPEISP
Particulars: protein: recombinant; tags: N-terminal GST; dsDNA, one strand shown. A digest of the protocol: as §1

The next test concerns the target T11, ELF5 (Homo sapiens, UniProt Q9UKW6-2 1-255).
T11 sequence: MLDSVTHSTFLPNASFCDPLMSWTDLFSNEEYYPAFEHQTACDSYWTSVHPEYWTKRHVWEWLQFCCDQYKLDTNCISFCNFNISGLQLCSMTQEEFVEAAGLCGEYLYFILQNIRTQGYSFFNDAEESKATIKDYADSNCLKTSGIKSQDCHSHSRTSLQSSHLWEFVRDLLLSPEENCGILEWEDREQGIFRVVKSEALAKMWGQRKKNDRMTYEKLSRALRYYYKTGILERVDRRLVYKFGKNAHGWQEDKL
The conditions noted are these: protein: recombinant; tags: N-terminal GST; dsDNA, one strand shown. Put shortly: as §1

The target of a further test is T12, ETV3 (Homo sapiens, UniProt P41162-2 1-143).
T12 sequence: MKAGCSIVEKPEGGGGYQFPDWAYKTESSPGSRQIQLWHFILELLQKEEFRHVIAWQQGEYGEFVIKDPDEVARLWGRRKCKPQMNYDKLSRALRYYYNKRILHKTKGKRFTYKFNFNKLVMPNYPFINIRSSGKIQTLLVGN
Particulars: protein: recombinant; tags: N-terminal GST; dsDNA, one strand shown. Put shortly:
as §1

The target of another test is ETV6 (Homo sapiens, UniProt P41212 1-452). The conditions noted are these: protein: recombinant; tags: N-terminal GST; dsDNA, one strand shown. A digest of the protocol:
as §1

Sequence of HSF1 (Q00613 whole entry): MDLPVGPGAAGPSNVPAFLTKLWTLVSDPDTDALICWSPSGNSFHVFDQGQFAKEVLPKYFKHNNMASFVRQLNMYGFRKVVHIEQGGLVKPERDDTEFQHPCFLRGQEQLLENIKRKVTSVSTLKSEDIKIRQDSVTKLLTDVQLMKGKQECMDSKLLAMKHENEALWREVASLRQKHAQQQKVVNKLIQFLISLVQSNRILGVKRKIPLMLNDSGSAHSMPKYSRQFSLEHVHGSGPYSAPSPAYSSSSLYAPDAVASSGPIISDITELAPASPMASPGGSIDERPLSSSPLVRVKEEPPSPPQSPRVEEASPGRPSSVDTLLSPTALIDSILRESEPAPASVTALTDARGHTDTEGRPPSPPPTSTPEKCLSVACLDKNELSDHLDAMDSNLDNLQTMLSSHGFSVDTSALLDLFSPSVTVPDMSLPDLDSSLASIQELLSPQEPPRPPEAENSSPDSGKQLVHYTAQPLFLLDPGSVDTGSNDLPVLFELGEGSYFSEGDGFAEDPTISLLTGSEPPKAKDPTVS
Sequence of ETV6 (P41212 whole entry): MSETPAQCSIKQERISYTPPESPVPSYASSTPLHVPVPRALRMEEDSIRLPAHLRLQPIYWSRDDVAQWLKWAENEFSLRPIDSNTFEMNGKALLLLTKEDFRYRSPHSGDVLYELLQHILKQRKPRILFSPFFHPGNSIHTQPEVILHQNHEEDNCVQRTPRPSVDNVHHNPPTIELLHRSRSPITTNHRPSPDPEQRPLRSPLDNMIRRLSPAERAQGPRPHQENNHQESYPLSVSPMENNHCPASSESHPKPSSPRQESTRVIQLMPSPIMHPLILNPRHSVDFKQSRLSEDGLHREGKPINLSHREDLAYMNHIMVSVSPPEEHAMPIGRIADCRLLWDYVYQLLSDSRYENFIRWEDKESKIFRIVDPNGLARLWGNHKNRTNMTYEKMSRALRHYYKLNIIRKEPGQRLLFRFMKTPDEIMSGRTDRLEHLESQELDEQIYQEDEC
Sequence of ETV5 (P41161 whole entry): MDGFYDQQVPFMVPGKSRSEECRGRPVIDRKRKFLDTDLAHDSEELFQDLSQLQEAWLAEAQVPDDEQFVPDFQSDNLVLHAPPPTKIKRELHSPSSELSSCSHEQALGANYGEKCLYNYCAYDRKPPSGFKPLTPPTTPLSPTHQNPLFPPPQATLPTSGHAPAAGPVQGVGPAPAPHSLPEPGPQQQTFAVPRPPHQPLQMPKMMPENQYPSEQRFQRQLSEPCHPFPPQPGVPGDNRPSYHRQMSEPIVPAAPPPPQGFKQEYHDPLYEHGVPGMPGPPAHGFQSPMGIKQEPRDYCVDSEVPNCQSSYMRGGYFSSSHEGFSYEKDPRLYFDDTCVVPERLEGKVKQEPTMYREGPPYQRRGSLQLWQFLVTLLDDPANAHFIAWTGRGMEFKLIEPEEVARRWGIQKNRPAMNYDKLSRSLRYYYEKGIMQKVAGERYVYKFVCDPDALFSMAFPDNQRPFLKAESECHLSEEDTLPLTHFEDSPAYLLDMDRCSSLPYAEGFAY

CTTCCA: the binding signal is 1.43 fold enrichment (6-mer frequency, TF over GST control) with FEV; 1.46 fold enrichment (6-mer frequency, TF over GST control) with ETV5; 2.18 fold enrichment (6-mer frequency, TF over GST control) in the test with HSF1; 1.44 fold enrichment (6-mer frequency, TF over GST control) with SPIC; 1.33 fold enrichment (6-mer frequency, TF over GST control) with ELF4; 1.45 fold enrichment (6-mer frequency, TF over GST control) with ELK4. Moreover, the binding signal in the test with ETV2 is 1.37 fold enrichment (6-mer frequency, TF over GST control); with ELF3, 1.49 fold enrichment (6-mer frequency, TF over GST control); with CRX, 1.42 fold enrichment (6-mer frequency, TF over GST control); with ETV1, 1.48 fold enrichment (6-mer frequency, TF over GST control); with ERF, 1.55 fold enrichment (6-mer frequency, TF over GST control); in the test with ETV3L it was 1.52 fold enrichment (6-mer frequency, TF over GST control). Further, the binding signal in the test with ETS2 is 1.45 fold enrichment (6-mer frequency, TF over GST control); with SPDEF it was 1.45 fold enrichment (6-mer frequency, TF over GST control); with ETV7, 1.36 fold enrichment (6-mer frequency, TF over GST control); with ELF5, 1.64 fold enrichment (6-mer frequency, TF over GST control); with ETV3, 1.41 fold enrichment (6-mer frequency, TF over GST control); with ETV6, 1.76 fold enrichment (6-mer frequency, TF over GST control).

(Values after publication PMC7862700, “An all-to-all approach to the identification of sequence-specific readers for epigenetic DNA modifications on cytosine”.)
